Measurements: PubChem BioAssay (EPA / NIEHS)
Calls of active or inactive are those of the source. Rule for the calls: active = hit-call score of the fitted dose curve at least 0.9, where 1 is the maximum; inactive = score below 0.9.

How the values were obtained:
Conditions in all cases: mRNA level, 48 h; actives raise or lower the signal
[1] = read-out: Tumor necrosis factor receptor superfamily member 6 (Homo sapiens) (UniProt P25445); test: LTEA_HepaRG_FAS: Life Technologies and Expression Analysis (LTEA) Assay for Fas cell surface death receptor (FAS) using HepaRG (AID 2283447)
Summary of the method: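 Differentiated human HepaRG cells, pre-cultured 48 h, were exposed in duplicate for 48 h to 8-point half-log concentrations (top 100 uM, 0.5% DMSO) in serum-free induction medium; FAS mRNA measured by qRT-PCR, normalized to ACTB/GAPDH/POLR2A, bidirectional fit versus DMSO.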

[2] = read-out: Fatty acid synthase (Homo sapiens) (UniProt P49327); test: LTEA_HepaRG_FASN: Life Technologies and Expression Analysis (LTEA) Assay for Fatty Acid Synthase (FASN) using HepaRG (AID 2283448)
Summary of the method: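 Cells were plated, cultured 48 h, switched to serum-free induction medium, then dosed in duplicate (max 100 uM, half-log dilutions, 0.5% DMSO) for 48 h. RNA was then isolated and FASN quantified by qRT-PCR.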

[3] = read-out: Cyclin D2 (CCND2), CCND2 (gene 894); test: LTEA_HepaRG_CCND2: Life Technologies and Expression Analysis (LTEA) Assay for Cyclin D2 (CCND2) using HepaRG (AID 2283449);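 note: CCND2 transcript measured by TaqMan qRT-PCR and normalised to three housekeeping genes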
Summary of the method: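 In this HepaRG study, an eight-point concentration series (max 100 uM, 0.5% DMSO) is applied for 48 h. CCND2 mRNA change is derived by qRT-PCR normalised to ACTB, GAPDH and POLR2A.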

[4] = read-out: Cyclin Dependent Kinase Inhibitor 1A (CDKN1A), CDKN1A (gene 1026); test: LTEA_HepaRG_CDKN1A: Life Technologies and Expression Analysis (LTEA) Assay for Cyclin Dependent Kinase Inhibitor 1A (CDKN1A) using HepaRG (AID 2283450)
Summary of the method: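 Gain or loss of CDKN1A transcript is scored by bidirectional fitting against 0.5% DMSO vehicle. Human HepaRG cultures receive chemicals for 48 h across an 8-point series peaking at 100 uM; expression comes from qRT-PCR.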

[5] = read-out: catalase (CAT), CAT (gene 847); test: LTEA_HepaRG_CAT: Life Technologies and Expression Analysis (LTEA) Assay for catalase (CAT) using HepaRG (AID 2283452);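 for AC50: TaqMan qRT-PCR signal normalized to ACTB GAPDH and POLR2A housekeeping genes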
Summary of the method: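 Differentiated HepaRG cells in serum-free induction medium were dosed 48 h in duplicate, eight half-log concentrations from 100 uM in 0.5% DMSO. Transcript measured by TaqMan qRT-PCR, normalised to ACTB/GAPDH/POLR2A, fitted bidirectionally against DMSO.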

[6] = read-out: flavin-containing dimethylaniline monooxygenases 3 (FMO3), FMO3 (gene 2328); test: LTEA_HepaRG_FMO3: Life Technologies and Expression Analysis (LTEA) Assay for flavin-containing dimethylaniline monooxygenases 3 (FMO3) using HepaRG (AID 2283453);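 for AC50: FMO3 transcript by TaqMan qRT-PCR normalized to ACTB GAPDH and POLR2A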
Summary of the method: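 FMO3 transcript quantified by TaqMan qRT-PCR against three housekeeping genes after 48 h chemical exposure of HepaRG cells. Eight-point half-log series, top 100 uM, 0.5% DMSO vehicle; phenobarbital 1mM induction control; up- or down-regulation fitted.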

[7] = read-out: Cytochrome P450 (CYP1A1), CYP1A1 (gene 1543); test: LTEA_HepaRG_CYP1A1: Life Technologies and Expression Analysis (LTEA) Assay for Cytochrome P450 (CYP1A1) using HepaRG (AID 2283454)
Summary of the method: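 Using HepaRG cultures with 0.5% DMSO as vehicle, eight-concentration exposures (max 100 uM) lasted 48 h. Transcript levels were measured by TaqMan qRT-PCR and normalized to ACTB, GAPDH and POLR2A.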

[8] = read-out: CFLAR gene, CFLAR (gene 8837); test: LTEA_HepaRG_CFLAR: Life Technologies and Expression Analysis (LTEA) Assay for CFLAR gene using HepaRG (AID 2283455)
Summary of the method: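 Gain- or loss-of-signal changes in CFLAR transcript were fitted bidirectionally relative to 0.5% DMSO. Cells (HepaRG, duplicate wells) were dosed for 48 h across eight half-log concentrations topping at 100 uM; quantitation by TaqMan qRT-PCR.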

[9] = read-out: Forkhead box O1 (FOXO1), FOXO1 (gene 2308); test: LTEA_HepaRG_FOXO1: Life Technologies and Expression Analysis (LTEA) Assay for Forkhead box O1 (FOXO1) using HepaRG (AID 2283456)
Summary of the method: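 Using one lot of HepaRG hepatic cells kept in 0.5% DMSO, the team applied test chemicals in duplicate, half-log dilutions from 100 uM, for 48 h. Expression, normalised to ACTB/GAPDH/POLR2A, was compared with vehicle in either direction.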

[10] = read-out: growth arrest and DNA damage 45 (GADD45A), GADD45A (gene 1647); test: LTEA_HepaRG_GADD45A: Life Technologies and Expression Analysis (LTEA) Assay for growth arrest and DNA damage 45 (GADD45A) using HepaRG (AID 2283458)
Summary of the method: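 Transcript induction or loss, quantified by TaqMan qRT-PCR against three housekeeping genes, is the read-out. HepaRG cells received chemicals for 48 h across eight half-log concentrations from 100 uM in 0.5% DMSO; gain and loss fitted relative to DMSO.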

[11] = read-out: Forkhead box O3 (FOXO3), FOXO3 (gene 2309); test: LTEA_HepaRG_FOXO3: Life Technologies and Expression Analysis (LTEA) Assay for Forkhead box O3 (FOXO3) using HepaRG (AID 2283459)
Summary of the method: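 Gene-expression endpoint: FOXO3 transcript level by qRT-PCR in HepaRG cultures treated 48 h with chemicals up to 100 uM (half-log, 0.5% DMSO vehicle).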

[12] = read-out: ABC Transporter (ABCB1), ABCB1 (gene 5243); test: LTEA_HepaRG_ABCB1: Life Technologies and Expression Analysis (LTEA) Assay for ABC Transporter (ABCB1) using HepaRG (AID 2283460)
Summary of the method: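 Human liver HepaRG line treated 48 h with up to 100 uM compound (eight half-log points, 0.5% DMSO); ABCB1 mRNA change fitted bidirectionally against DMSO controls.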

[13] = read-out: growth arrest and DNA damage 45 (GADD45B), GADD45B (gene 4616); test: LTEA_HepaRG_GADD45B: Life Technologies and Expression Analysis (LTEA) Assay for growth arrest and DNA damage 45 (GADD45B) using HepaRG (AID 2283461)
Summary of the method: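 Human HepaRG monolayers receive chemicals for 48 h at eight half-log concentrations, highest 100 uM, in 0.5% DMSO. Expression is measured by TaqMan qRT-PCR and normalized to ACTB, GAPDH and POLR2A.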

[14] = read-out: ABC Transporter (ABCC3), ABCC3 (gene 8714); test: LTEA_HepaRG_ABCC3: Life Technologies and Expression Analysis (LTEA) Assay for ABC Transporter (ABCC3) using HepaRG (AID 2283462)
Summary of the method: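 Transcriptional change of ABCC3 in HepaRG after 48 h treatment, determined by qRT-PCR normalized to endogenous controls. Concentrations spanned eight half-log steps to 100 uM in 0.5% DMSO.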

[15] = read-out: ABC Transporter (ABCB11), ABCB11 (gene 8647); test: LTEA_HepaRG_ABCB11: Life Technologies and Expression Analysis (LTEA) Assay for ABC Transporter (ABCB11) using HepaRG (AID 2283463)
Summary of the method: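 Using HepaRG cultures held in 0.5% DMSO, chemicals were tested at half-log dilutions from 100 uM for 48 h. Induction or suppression of ABCB11 mRNA, normalized to ACTB, GAPDH and POLR2A, was fitted bidirectionally against vehicle.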

[16] = read-out: ABC Transporter (ABCC2), ABCC2 (gene 1244); test: LTEA_HepaRG_ABCC2: Life Technologies and Expression Analysis (LTEA) Assay for ABC Transporter (ABCC2) using HepaRG (AID 2283464)
Summary of the method: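 After plating and 48 h culture, HepaRG medium is replaced with serum-free induction medium and chemicals are added (8 concentrations, max 100 uM, 0.5% DMSO) for 48 h. Total RNA then undergoes qRT-PCR for ABCC2 with housekeeping normalization.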

[17] = read-out: Cyclin D1 (CCND1), CCND1 (gene 595); test: LTEA_HepaRG_CCND1: Life Technologies and Expression Analysis (LTEA) Assay for Cyclin D1 (CCND1) using HepaRG (AID 2283451)
Summary of the method: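 Expression change is measured by qRT-PCR in HepaRG cells after 48 h treatment across eight concentrations topping at 100 uM, with duplicate wells and DMSO (0.5%) serving as baseline for bidirectional fitting.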

[18] = read-out: Broad substrate specificity ATP-binding cassette transporter ABCG2 (Homo sapiens) (UniProt Q9UNQ0); test: LTEA_HepaRG_ABCG2: Life Technologies and Expression Analysis (LTEA) Assay for ABC Transporter (ABCG2) using HepaRG (AID 2283465)
Summary of the method: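 Gene expression of ABCG2 in HepaRG liver cells is quantified by qRT-PCR following 48 h exposure across an eight-point series topping at 100 uM. Values come from bidirectional fitting relative to DMSO vehicle.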

Measured: AC50

Sequence of Fatty acid synthase (Homo sapiens) (P49327 whole entry, looked up): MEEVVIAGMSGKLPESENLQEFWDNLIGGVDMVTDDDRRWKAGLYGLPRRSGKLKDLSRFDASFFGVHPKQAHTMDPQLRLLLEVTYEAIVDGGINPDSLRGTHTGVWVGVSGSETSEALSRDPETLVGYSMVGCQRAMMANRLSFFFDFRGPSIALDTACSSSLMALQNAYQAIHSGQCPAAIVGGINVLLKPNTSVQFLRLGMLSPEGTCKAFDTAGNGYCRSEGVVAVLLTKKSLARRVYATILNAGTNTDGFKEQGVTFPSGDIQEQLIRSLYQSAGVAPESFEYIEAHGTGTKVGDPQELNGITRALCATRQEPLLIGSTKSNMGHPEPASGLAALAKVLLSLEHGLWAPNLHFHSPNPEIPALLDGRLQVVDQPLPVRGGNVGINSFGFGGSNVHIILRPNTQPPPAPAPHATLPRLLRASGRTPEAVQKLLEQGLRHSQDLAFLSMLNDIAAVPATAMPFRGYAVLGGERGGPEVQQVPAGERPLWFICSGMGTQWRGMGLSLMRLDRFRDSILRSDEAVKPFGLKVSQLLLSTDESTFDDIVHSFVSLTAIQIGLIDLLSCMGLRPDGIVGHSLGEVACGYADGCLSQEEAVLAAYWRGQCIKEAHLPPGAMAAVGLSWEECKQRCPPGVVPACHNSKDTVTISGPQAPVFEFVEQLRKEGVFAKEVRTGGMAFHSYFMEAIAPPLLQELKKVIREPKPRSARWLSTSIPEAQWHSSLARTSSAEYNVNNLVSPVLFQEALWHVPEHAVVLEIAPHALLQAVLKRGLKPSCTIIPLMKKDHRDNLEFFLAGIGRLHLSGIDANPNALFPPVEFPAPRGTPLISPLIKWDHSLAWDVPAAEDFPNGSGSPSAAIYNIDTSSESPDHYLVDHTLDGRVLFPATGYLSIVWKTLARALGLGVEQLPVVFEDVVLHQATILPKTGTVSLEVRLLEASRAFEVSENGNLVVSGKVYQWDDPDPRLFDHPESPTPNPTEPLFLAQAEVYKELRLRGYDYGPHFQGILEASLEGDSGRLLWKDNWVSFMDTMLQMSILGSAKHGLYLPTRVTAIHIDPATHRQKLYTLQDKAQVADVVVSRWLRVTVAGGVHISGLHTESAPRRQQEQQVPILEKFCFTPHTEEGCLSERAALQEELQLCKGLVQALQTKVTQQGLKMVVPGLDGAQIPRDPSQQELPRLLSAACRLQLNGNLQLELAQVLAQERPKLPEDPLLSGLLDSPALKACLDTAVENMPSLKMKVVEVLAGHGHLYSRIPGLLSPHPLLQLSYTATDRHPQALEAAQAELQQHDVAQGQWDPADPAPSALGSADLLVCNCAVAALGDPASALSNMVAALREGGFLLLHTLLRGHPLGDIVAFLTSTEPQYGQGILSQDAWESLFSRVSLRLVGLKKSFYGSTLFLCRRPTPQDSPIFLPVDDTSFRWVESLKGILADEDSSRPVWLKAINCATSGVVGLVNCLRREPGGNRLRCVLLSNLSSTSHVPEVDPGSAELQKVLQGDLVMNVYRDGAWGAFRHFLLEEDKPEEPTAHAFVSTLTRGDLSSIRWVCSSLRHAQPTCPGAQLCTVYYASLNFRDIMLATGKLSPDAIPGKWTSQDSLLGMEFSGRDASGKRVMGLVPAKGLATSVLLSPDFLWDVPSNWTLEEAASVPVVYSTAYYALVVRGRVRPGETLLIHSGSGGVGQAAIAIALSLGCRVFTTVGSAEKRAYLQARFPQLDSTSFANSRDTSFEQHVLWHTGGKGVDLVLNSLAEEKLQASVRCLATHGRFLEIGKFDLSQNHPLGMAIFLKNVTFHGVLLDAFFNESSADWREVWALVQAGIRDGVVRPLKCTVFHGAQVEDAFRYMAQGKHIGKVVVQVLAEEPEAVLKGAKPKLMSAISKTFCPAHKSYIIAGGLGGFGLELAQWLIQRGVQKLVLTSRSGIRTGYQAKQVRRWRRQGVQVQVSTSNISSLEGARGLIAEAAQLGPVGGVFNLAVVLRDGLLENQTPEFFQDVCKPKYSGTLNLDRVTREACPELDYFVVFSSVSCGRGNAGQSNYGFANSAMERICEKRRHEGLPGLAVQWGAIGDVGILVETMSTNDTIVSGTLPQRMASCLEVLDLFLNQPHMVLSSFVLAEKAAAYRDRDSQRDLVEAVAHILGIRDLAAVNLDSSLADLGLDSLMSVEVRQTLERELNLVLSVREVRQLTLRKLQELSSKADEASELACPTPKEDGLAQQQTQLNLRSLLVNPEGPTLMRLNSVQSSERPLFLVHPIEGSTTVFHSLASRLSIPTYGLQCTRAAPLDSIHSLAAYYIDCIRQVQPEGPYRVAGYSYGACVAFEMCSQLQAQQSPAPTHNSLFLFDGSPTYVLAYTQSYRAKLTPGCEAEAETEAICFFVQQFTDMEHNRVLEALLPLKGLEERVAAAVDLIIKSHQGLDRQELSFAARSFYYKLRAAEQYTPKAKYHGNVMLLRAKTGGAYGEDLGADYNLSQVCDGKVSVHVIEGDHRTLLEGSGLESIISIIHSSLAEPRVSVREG
Sequence of Broad substrate specificity ATP-binding cassette transporter ABCG2 (Homo sapiens) (Q9UNQ0 whole entry, looked up): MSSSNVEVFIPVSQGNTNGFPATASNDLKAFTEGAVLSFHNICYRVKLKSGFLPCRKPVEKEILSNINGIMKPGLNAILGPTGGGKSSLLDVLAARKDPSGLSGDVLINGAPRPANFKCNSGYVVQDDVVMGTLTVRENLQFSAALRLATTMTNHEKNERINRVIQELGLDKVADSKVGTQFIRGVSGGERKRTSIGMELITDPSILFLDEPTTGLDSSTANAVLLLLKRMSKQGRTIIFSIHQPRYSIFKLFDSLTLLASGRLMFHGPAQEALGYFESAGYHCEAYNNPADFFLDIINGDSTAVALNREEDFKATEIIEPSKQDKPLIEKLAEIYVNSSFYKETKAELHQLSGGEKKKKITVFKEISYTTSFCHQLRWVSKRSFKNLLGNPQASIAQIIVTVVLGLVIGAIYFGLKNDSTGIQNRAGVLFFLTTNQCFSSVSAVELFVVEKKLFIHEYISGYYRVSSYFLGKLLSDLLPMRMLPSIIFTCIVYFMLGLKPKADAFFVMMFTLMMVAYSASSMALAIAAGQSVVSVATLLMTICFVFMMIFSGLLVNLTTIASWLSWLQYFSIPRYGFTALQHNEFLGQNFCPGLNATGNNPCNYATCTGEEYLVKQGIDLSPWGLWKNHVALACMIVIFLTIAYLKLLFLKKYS

Nc1nc(=S)c2[nH]cnc2[nH]1
inactive: [3] | [8] | [9] | [10] | [11] | [13]
active: [1] 3.1 µM | [2] 9.16 µM | [4] 6.05 µM | [5] 7.04 µM | [6] 6.74 µM | [7] 76.1 µM | [12] 10.3 µM | [14] 13.9 µM | [15] 7.88 µM | [16] 21.1 µM

COC(=O)[C@H]1[C@H]2C[C@@H]3c4[nH]c5cc(OC)ccc5c4CCN3C[C@H]2C[C@@H](OC(=O)c2cc(OC)c(OC)c(OC)c2)[C@@H]1OC
active: [2] 28.1 µM | [3] 14.9 µM | [5] 42.2 µM | [6] 30.5 µM | [12] 9.75 µM | [14] 49.8 µM | [16] 67.4 µM
not listed: [7] | [15]
inactive: all other assays above

CSc1ccc(Oc2ccc(S(N)(=O)=O)cc2CN(C)C)cc1C
active: [2] 83.1 µM | [6] 77.7 µM | [7] 69.8 µM | [14] 81.5 µM | [15] 84.6 µM
not listed: [9]
inactive: all other assays above

COC(=O)CCCC(=O)OC
active: [14] 0.263 µM
not listed: [9] | [15] | [18]
inactive: all other assays above

CCCCC(CC)COP(=O)(OCC(CC)CCCC)OCC(CC)CCCC (stereo not drawn)
active: [7] 25.6 µM | [12] 8.5 µM
not listed: [17] | [18]
inactive: all other assays above

O=Cc1ccccc1C=O
active: [7] 18.5 µM
not listed: [15]
inactive: all other assays above

CCCCC(CC)COC(=O)CCCCCCCC(=O)OCC(CC)CCCC (stereo not drawn)
active: [7] 50 µM
not listed: [17] | [18]
inactive: all other assays above
